PubChem BioAssay
Activity calls are given as the source filed them.

Key:
[1] = compound effects on lung adenocarcinoma cell viability – A549, calcein-AM fluorescence, 48 h, basal, profiling panel (AID 1162); details: higher = more signal
[2] = compound effects on differentiated 3T3-L1 adipocyte viability – cell-based, 3T3-L1 adipocytes, calcein-AM fluorescence, 48 h, basal, profiling panel (AID 1163); details: 3T3-L1 adipocytes viability, higher = more signal
[3] = compound effects on hepatocellular carcinoma cell viability – HepG2, calcein-AM fluorescence, 48 h, basal, profiling panel (AID 1164); details: higher = more signal
[4] = compound effects on multiple myeloma cell viability – MM1S, calcein-AM fluorescence, 48 h, basal, profiling panel (AID 1165); details: higher = more signal;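 also: viability of MM1S multiple myeloma cells under basal unstimulated conditions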
[5] = calcein-AM signal in unstimulated myeloma cells – cell-based, calcein-AM fluorescence, 48 h, PK04 Diversity Set, profiling panel (AID 1166); details: RPMI8226 myeloma viability, higher = more signal;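 also: cells grown under basal conditions without added stimulus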
[6] = JC-1 mitochondrial signal, unstimulated HepG2 cells – cell-based, JC-1 fluorescence, 24 h, 100 nL compound, profiling panel (AID 1167); details: HepG2 mitochondrial potential, higher = more signal
[7] = JC-1 mitochondrial signal, unstimulated adipocytes – cell-based, JC-1 fluorescence, 3T3-L1 adipocytes, 24 h, 100 nL compound, profiling panel (AID 1168); details: JC-1 mitochondrial fluorescence, higher = more signal, called active from +8 up or from −8 down
[8] = JC-1 mitochondrial signal, unstimulated myeloma cells – cell-based, JC-1 fluorescence, RPMI8226, 24 h, 100 nL compound, profiling panel (AID 1169); details: JC-1 mitochondrial potential fluorescence, higher = more signal
[9] = JC-1 mitochondrial signal, unstimulated MM1S myeloma – cell-based, JC-1 fluorescence, 24 h, 100 nL compound, profiling panel (AID 1170); details: MM1S mitochondrial potential, higher = more signal
[10] = resazurin metabolic signal in A549 cells – cell-based, resazurin fluorescence, 24 h, PK04 Diversity Set, profiling panel (AID 1171); details: A549 viability, higher = more signal, called active from +8 up or from −8 down
Also: test concentration not given here.

SMILES	z-score [1]	z-score [2]	z-score [3]	z-score [4]	z-score [5]	z-score [6]	z-score [7]	z-score [8]	z-score [9]	z-score [10]
CCOC(=O)[C@H]1CC=C2CC1C(=O)N1CCC[C@@H]1[C@@H]2O[Si](C)(C)C(C)(C)C (stereo not given in full)	-1.63	0.312	-1.43	-2.85	-4.07	-2.25	-1.07 (inactive)	-1.06	0.167	3.69 (inactive)
C=CCC(OC(C)=O)[C@@H]1[C@@H](N(Cc2ccc(-c3cccc(C(F)(F)F)c3)o2)C(=O)Cc2ccc(F)cc2)c2cc(OCCCO)ccc2N1C(=O)Cc1ccc(OC)cc1 (stereo not given in full)	1.31	1.16	0.892	-0.394	0.274	2.87	0.649 (inactive)	-0.386	-0.195	0.555 (inactive)
C=CC[C@@]1(C(N)=O)N=C(c2ccc(OCCCO)cc2)O[C@@H]1c1ccccc1CN=[N+]=[N-]	0.0465	1.69	0.0287	0.204	-0.189	-2.45	-0.337 (inactive)	-0.231	-1.79	-0.29 (inactive)
CN1C(=O)C2C=CC(C(O)c3ccc(I)cc3)N(N3CCCCC3)C2C1=O (stereo not given)	-0.481	-0.111	-0.619	-3.7	-0.955	-0.62	-0.435 (inactive)	-0.484	-0.624	-0.799 (inactive)
Cc1ccc(S[C@]2(C(=O)NCC(C)C)CC(=O)N(Cc3cc(C(F)(F)F)cc(C(F)(F)F)c3)[C@@H]2c2ccc(CO)cc2I)cc1	-0.431	0.299	-0.588	-3.16	-2.29	-0.523	-0.3 (inactive)	-0.39	-1.01	-0.227 (inactive)
CCOC(=O)C[C@H]1[C@H](OC(=O)Cc2ccc3c(c2)OCO3)[C@@H](NC(=O)c2ccc(-c3ccccc3)cc2)c2cc(OCCCO)ccc2N1C(=O)c1ccc2ccccc2n1	1.8	2.75	1.65	0.218	-0.472	2.72	0.61 (inactive)	-0.233	-0.903	0.562 (inactive)
COc1cc2c(cc1OC)CN(C(=O)[C@H]1[C@@H]3C(=O)O[C@@H](c4ccccc4)[C@@H](c4ccccc4)N3[C@@H](c3ccc(O)cc3)[C@]13C(=O)Nc1ccc(C#CC4=CCCCC4)cc13)CC2	-0.59	0.474	0.679	-0.35	-2.23	-0.259	2.83 (inactive)	-0.243	-0.101	-0.435 (inactive)
O=C(NCc1ccccc1)[C@@]1(Cc2ccccc2)N=C(c2ccc(OCCCO)cc2)O[C@H]1c1ccccc1	-2.86	0.967	-2.26	-1.42	-3.32	1.19	-0.357 (inactive)	-1.02	-1.55	-0.331 (inactive)
C=CCN(Cc1ccccc1)C(=O)C(c1cccs1)N(CCOCCO)C(=O)/C=C\C(=O)O (stereo not given)	0.902	0.345	0.849	1.62	1	-0.138	0.0415 (inactive)	0.158	-1.37	-0.221 (inactive)
CC(C)(C)OC(=O)CC[C@]1(C(=O)O)N=C(c2ccc(OCCCO)cc2)O[C@H]1c1ccccc1N=[N+]=[N-]	0.559	-0.598	0.331	-0.128	-0.24	-2.45	0.328 (inactive)	-0.506	-0.589	0.0553 (inactive)
O=C1[C@H]2C=C(Br)[C@H](C[C@@H]2c2ccccc2)[C@@]12CO2	-1.18	-0.559	-0.675	-2.95	-2.49	-1.69	0.0869 (inactive)	-0.323	-0.609	-0.541 (inactive)
O=C1c2ccccc2[C@@]2(Cc3ccccc3N(CCN3CCOCC3)C2=O)[C@H](c2ccc(CO)cc2)N1Cc1ccccc1	0.668	-0.238	0.402	0.0855	0.66	0.761	0.734 (inactive)	-0.605	-0.253	-0.273 (inactive)
COC(=O)c1c(CC[C@@H](CO)NC(=O)N[C@H](Cn2cc(Cc3ccccc3)nn2)C(C)C)oc(C(C)=O)c1C(=O)OC	-0.138	1.62	0.141	0.486	-0.298	-0.0757	1.58 (inactive)	0.4	0.492	-0.896 (inactive)
C=CCNC(=O)[C@H]1[C@@H]2C(=O)O[C@@H](c3ccccc3)[C@@H](c3ccccc3)N2[C@@H](c2ccccc2OCCO)[C@]12C(=O)Nc1ccc(C#CC3=CCCCC3)cc12	-1.64	1.04	-4.21	-3.35	-4.07	-1.84	2.75 (inactive)	-0.853	-1.84	-1.27 (inactive)
CS(=O)(=O)CCOC(=O)C1=CC(CCCO)=CC(c2ccc(CN3CCCC3)cc2)N(Cc2cc3c(cc2Br)OCO3)C=C1C(=O)OCCS(C)(=O)=O (stereo not given)	1.94	-0.0958	-0.0078	-0.315	0.0614	3.02	0.771 (inactive)	0.00988	1.29	0.778 (inactive)
CN1C(=O)C2C=CC(C(O)C3=C[C@H]4C[C@@H](C3)C4(C)C)N(Nc3ccccc3)C2C1=O (stereo not given in full)	-0.456	-0.893	-0.0728	-2.52	-0.724	-1.75	-0.209 (inactive)	-0.353	-0.39	0.0383 (inactive)
